According to PubChem BioAssay AID2620 (National Center for Advancing Translational Sciences (NCATS), 2010):
Inconclusive results are not listed. Active and inactive are the calls of the source. Calls come from the whole dose curve; as a rule, active = well fitted curve in the direction sought with a large enough effect; inconclusive = small, poorly fitted or top-dose-only effect, or another doubt; inactive = no such curve, though single readings can be large or run the other way.

Each compound was assayed against Pyruvate kinase PKM (Homo sapiens) (UniProt P14618) (assay: Secondary LDH Assay for Activators of Human Pyruvate Kinase M1 Isoform: for Probe SAR). Conditions: purified hPK-M1, LDH-coupled NADH fluorescence kinetic; series mostly up to 58.2 µM.
From the text: NIH Chemical Genomics Center [NCGC]
Matthew G. Vander Heiden, M.D., Ph.D. [Harvard Medical School, 77 Avenue Louis Pasteur, Boston, MA 02115]
Human pyruvate kinase […] (hPK-M1)enzyme was supplied as a highly purified (>95% pure) preparation from Harvard Medical School and a secondary assay was used to evaluate compounds. This assay couples the formation of pyruvate from […] using lactate dehydrogenase (LDH) and NADH. The depletion of NADH is followed in a fluorescent-based kinetic assay that follows the formation of pyruvate to lactate, as catalyzed LDH. Pyruvate kinase substrates, PEP and ADP, were present in the assay at 0.1 mM and 4 mM respectively. In this kinetic assay initial rates were determined by following the fluorescence of NADH depletion.
NCGC Assay Protocol Summary:
Three uL of substrate mix (final concentration, 50 mM Tris-Cl pH 8.0, 200 mM KCl, 15 mM MgCl2, 0.1 mM PEP, 4.0 mM ADP, and 0.2 mM NADH) was dispensed into black-solid 1536 well plates. 23 nL of compounds were delivered by a pin tool and 1 uL of enzyme mix (final concentrations, 10 nM hPK-M1 and 1 uM of LDH) was added. Plates were immediately placed in ViewLux (Perkin Elmer) and NADH fluorescence was determined at 30 second exposure intervals for between 3 and 6 minutes. Data were normalized to the uninhibited controls.

Chain of Pyruvate kinase PKM (Homo sapiens) (P14618 whole entry, looked up, canonical isoform): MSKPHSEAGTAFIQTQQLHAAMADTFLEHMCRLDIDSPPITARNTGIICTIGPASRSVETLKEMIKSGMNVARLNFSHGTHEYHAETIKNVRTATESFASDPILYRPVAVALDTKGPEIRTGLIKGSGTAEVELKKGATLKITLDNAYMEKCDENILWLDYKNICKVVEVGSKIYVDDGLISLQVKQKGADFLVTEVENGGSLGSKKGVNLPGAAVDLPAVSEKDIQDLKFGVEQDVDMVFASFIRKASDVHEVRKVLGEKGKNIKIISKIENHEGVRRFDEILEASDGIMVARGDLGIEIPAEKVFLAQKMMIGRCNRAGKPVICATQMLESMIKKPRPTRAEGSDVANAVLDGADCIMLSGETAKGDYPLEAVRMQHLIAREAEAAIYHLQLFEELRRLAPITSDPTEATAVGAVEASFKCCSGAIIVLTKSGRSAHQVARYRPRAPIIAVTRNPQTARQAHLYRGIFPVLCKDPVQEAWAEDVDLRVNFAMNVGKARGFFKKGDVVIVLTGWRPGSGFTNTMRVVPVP

outcome, inactive:
O=C1CCc2cc(S(=O)(=O)Nc3cc(F)cc(Cl)c3)c(F)cc2N1
Cc1ccc(NS(=O)(=O)c2ccc3c(c2)CCN(C(=O)C(F)(F)F)C3)cc1C
O=C1c2ccccc2C(=O)N1c1cccc(=O)[nH]1
O=C1CCc2cc([S+](=O)([O-])NC3CCOCC3)ccc2N1
Cc1ccc(NS(=O)(=O)c2ccc3[nH]c(=O)[nH]c3c2)cc1C
Cc1ccc(NS(=O)(=O)c2ccc3c(c2)NC(=O)CO3)cc1C
Cc1nc(-c2ccc(S(=O)(=O)Nc3ccc(C)c(C)c3)s2)cs1
O=C1CCc2cc([S+](=O)([O-])Nc3ccc(N[S+](=O)([O-])c4ccc5c(c4)CCC(=O)N5)cc3)ccc2N1
Cn1c2cc(S(C)=O)sc2c2cnn(Cc3cccc(O)c3)c(=O)c21 (stereo not given)
Cc1ccc2nc(-c3ccc(C)o3)c(Nc3ccc(Cl)cc3)n2c1
O=C1CCc2cc(S(=O)(=O)Nc3cccc(F)c3)ccc2N1
Cc1ccc(NS(=O)(=O)c2ccc3c(c2)CCC(=O)N3)cc1Cl
O=C1c2ccccc2C(=O)N1c1ccncc1
O=C1NS(=O)(=O)c2ccccc21
O=C1CCc2cc(S(=O)(=O)Nc3ccc4c(c3)OCCO4)ccc2N1
O=C1CCc2cc(S(=O)(=O)Nc3cccc(-c4ccccc4)c3)ccc2N1
Cc1ccc(NS(=O)(=O)c2ccc3c(c2)CCC(C)(C)O3)cc1C
CNc1cc2c(cc1S(=O)(=O)Nc1ccc(C)c(C)c1)CCC(=O)N2
Cc1ccc(NS(=O)(=O)c2cc3c(cc2-c2ccco2)NC(=O)CO3)cc1C
O=C1c2ccccc2C(=O)N1c1cccc2ncccc12
N#Cc1ccc(NS(=O)(=O)c2ccc3c(c2)CCC(=O)N3)cc1
COc1cccc(NS(=O)(=O)c2ccc3c(c2)CCC(=O)N3)c1
Cc1ccc(N(C)S(=O)(=O)c2ccc3c(c2)CCC(=O)N3)cc1C
Cc1ccc(NS(=O)(=O)c2cc3c(cc2Cl)NC(=O)CO3)cc1C
Cc1ccc(NC(=O)c2ccc3c(c2)CCC(=O)N3)cc1C
O=C1c2ccccc2C(=O)N1c1ccc2ccccc2n1
O=C1CCc2cc(S(=O)(=O)Nc3ccc(Cl)c(Cl)c3)c(F)cc2N1
Cc1ccc(-c2nc3ccc(Cl)cn3c2Nc2ccccc2)o1
O=C1CCc2cc(S(=O)(=O)Nc3ccc(F)cc3)ccc2N1
COc1cccc(N2C(=O)c3ccccc3C2=O)c1
COc1ccc(-c2nc3cccc(C)n3c2Nc2ccc(C)cc2)cc1
O=C1c2ccccc2C(=O)N1c1ccccc1O
O=C1CCc2cc(S(=O)(=O)Nc3ccncc3)ccc2N1
Cc1ccc(NS(=O)(=O)c2cc3c(cc2Cl)NC(=O)C3)cc1C
Cc1ccc(NS(=O)(=O)c2ccc3c(c2)C(Cl)(Cl)C(=O)N3)cc1C
CSc1cc2c(s1)c1cnn(Cc3cccc(N)c3)c(=O)c1n2C
O=C1c2ccccc2C(=O)N1c1cccc(O)c1
O=C1c2ccccc2C(=O)N1c1noc2ccccc12
COc1ccc(S(=O)(=O)Nc2ccc(C)c(C)c2)cc1
O=C1c2ccccc2C(=O)N1Cc1ccccc1
